# Measured values published in PubChem BioAssay (NCATS).
# Records with an inconclusive call do not appear. The source made the active and inactive calls. Calls come from the whole dose curve; as a rule, active = well fitted inhibition curve with a large enough effect; inconclusive = small, poorly fitted or top-dose-only effect; inactive = flat fitted curve, though single readings scatter.
# System: CP192
# Assay: qHTS profiling for inhibitors of Plasmodium falciparum proliferation (AID 504749);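 note: 0% = DMSO vehicle and full inhibition = artemisinin control; nearly all actives have a fitted effect of over 60% in size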
# Settings: P. falciparum in erythrocytes, SYBR Green DNA, 72 h; series mostly up to 28.7 µM; activity, negative = inhibition: at the top concentration
# Summary of the method: (§1)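 Three-day growth assay of blood-stage parasites in erythrocytes (0.3% parasitemia, 2.5% hematocrit) at 37 C, 5% CO2, quantified by SYBR Green DNA staining after overnight detergent lysis.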
SMILES,Potency,"activity, negative = inhibition"
NC(=O)NNc1ccccc1,inactive,–
O=C(O)[C@@H]1CSCN1,–,-5.62% (inactive)
COc1ccc2c(c1)C(=O)N(CCc1ccc(S(=O)(=O)NC(=O)NC3CCCCC3)cc1)C(=O)C2(C)C,–,10.3% [at 12.8 µM] (inactive)
CCCc1c(OCCCCc2nn[nH]n2)ccc(C(C)=O)c1O,–,-0.688% (inactive)
COc1ccc2[nH]c(S(=O)Cc3ncc(C)c(OC)c3C)nc2n1 (centres undefined),–,-0.509% (inactive)
CCn1cc(C(=O)O)c(=O)c2cnc(N3CCNCC3)nc21,–,-7.75% [at 12.8 µM] (inactive)
O=C(O)COc1nn(Cc2ccccc2)c2ccccc12,–,1.9% (inactive)
O=C1O[C@H]([C@@H](O)CO)C(O)=C1O,–,1.3% (inactive)
O=S(=O)(O)c1cc(I)c(O)c2ncccc12,–,-0.668% (inactive)
CC1=C(CC(=O)O)c2cc(F)ccc2/C1=C\c1ccc(S(C)=O)cc1 (centres undefined),–,2.7% (inactive)
CCOC(=O)c1ccc(O)cc1,–,-0.681% (inactive)
O=C(O)c1ccccn1,–,3.4% (inactive)
Cc1cc(O)cc2c1O[C@](C)(CCC[C@H](C)CCC[C@H](C)CCCC(C)C)CC2,–,-2.13% (inactive)
NCC(=O)CCC(=O)O,–,-3.66% (inactive)
CC(C)(C)C(=O)NCCCC(=O)O,–,-18% (inactive)
COc1cc2[nH]c(=O)[nH]c(=O)c2cc1OC,–,0.879% [at 12.8 µM] (inactive)
CCC(=O)Nc1ccc(O)cc1,–,-2.89% (inactive)

SMILES,Potency,"activity, negative = inhibition"
COc1ccc(Cl)cc1C(=O)NCCc1ccc(S(=O)(=O)NC(=O)NC2CCCCC2)cc1,–,0.395% (inactive)
O=C1NC(=O)[C@@]2(CCOc3ccc(F)cc32)N1,–,2.92% (inactive)
O=Cc1ccccc1C=O,–,2.85% (inactive)
CC(O)CN(CCN(CC(C)O)CC(C)O)CC(C)O (centres undefined),–,-0.0313% (inactive)
Cc1ccc(C(C)C)cc2c(C)ccc1-2,–,-0.584% (inactive)
Nc1nc2c(ncn2CCC(CO)CO)c(=O)[nH]1,–,1.09% (inactive)
NCCNCCNCCN,–,7.76% (inactive)
CC1(C)OC(=O)NC1=O,–,9.15% (inactive)
CCCCN(CCCC)CCCOC(=O)c1ccc(N)cc1,–,0.755% [at 12.8 µM] (inactive)
O=C1c2c(O)cccc2Cc2cccc(O)c21,–,1.49% (inactive)
CCCOC(=O)c1ccccc1,–,10% (inactive)
CC12CCC(CC1)C(C)(C)O2,–,-1.42% (inactive)
CC(=O)Nc1ccc(/C=N/NC(N)=S)cc1,inactive,–
CC(C)(C)NCC(O)COc1ccc(NC(=O)NC2CCCCC2)cc1 (centres undefined),–,0.157% (inactive)
O=C1OC(OC(=O)c2cccnc2Nc2cccc(C(F)(F)F)c2)c2ccccc21 (centres undefined),–,6.21% (inactive)
O=C1NS(=O)(=O)c2ccccc21,–,-13.5% (inactive)

# System: CP194
# Assay: as above
# Settings: P. falciparum in erythrocytes, SYBR Green DNA, 72 h; series mostly up to 28.7 µM; activity, negative = inhibition: at the top concentration
# Summary of the method: as §1
SMILES,Potency,"activity, negative = inhibition"
NC(=O)NNc1ccccc1,inactive,–
O=C(O)[C@@H]1CSCN1,–,11.4% (inactive)
COc1ccc2c(c1)C(=O)N(CCc1ccc(S(=O)(=O)NC(=O)NC3CCCCC3)cc1)C(=O)C2(C)C,–,-2.43% [at 12.8 µM] (inactive)
CCCc1c(OCCCCc2nn[nH]n2)ccc(C(C)=O)c1O,–,-22.1% (inactive)
COc1ccc2[nH]c(S(=O)Cc3ncc(C)c(OC)c3C)nc2n1 (centres undefined),–,-18.7% (inactive)
CCn1cc(C(=O)O)c(=O)c2cnc(N3CCNCC3)nc21,–,1.99% [at 12.8 µM] (inactive)
O=C(O)COc1nn(Cc2ccccc2)c2ccccc12,–,-3.41% (inactive)
O=C1O[C@H]([C@@H](O)CO)C(O)=C1O,–,2.93% (inactive)
O=S(=O)(O)c1cc(I)c(O)c2ncccc12,–,1.04% (inactive)
CC1=C(CC(=O)O)c2cc(F)ccc2/C1=C\c1ccc(S(C)=O)cc1 (centres undefined),–,4.58% (inactive)
CCOC(=O)c1ccc(O)cc1,–,-4.43% (inactive)
O=C(O)c1ccccn1,–,2.12% (inactive)
Cc1cc(O)cc2c1O[C@](C)(CCC[C@H](C)CCC[C@H](C)CCCC(C)C)CC2,–,0.586% (inactive)
NCC(=O)CCC(=O)O,–,-2.67% (inactive)
CC(C)(C)C(=O)NCCCC(=O)O,–,2.05% (inactive)
COc1cc2[nH]c(=O)[nH]c(=O)c2cc1OC,–,5.14% [at 12.8 µM] (inactive)
CCC(=O)Nc1ccc(O)cc1,–,-5.88% (inactive)

SMILES,Potency,"activity, negative = inhibition"
COc1ccc(Cl)cc1C(=O)NCCc1ccc(S(=O)(=O)NC(=O)NC2CCCCC2)cc1,–,-0.217% (inactive)
O=C1NC(=O)[C@@]2(CCOc3ccc(F)cc32)N1,–,1.47% (inactive)
O=Cc1ccccc1C=O,–,0.37% (inactive)
CC(O)CN(CCN(CC(C)O)CC(C)O)CC(C)O (centres undefined),–,-0.871% (inactive)
Cc1ccc(C(C)C)cc2c(C)ccc1-2,–,-8.9% (inactive)
Nc1nc2c(ncn2CCC(CO)CO)c(=O)[nH]1,–,-3.43% (inactive)
NCCNCCNCCN,–,5.29% (inactive)
CC1(C)OC(=O)NC1=O,–,2.12% (inactive)
CCCCN(CCCC)CCCOC(=O)c1ccc(N)cc1,–,-8.32% [at 12.8 µM] (inactive)
O=C1c2c(O)cccc2Cc2cccc(O)c21,–,-3.72% (inactive)
CCCOC(=O)c1ccccc1,–,0.867% (inactive)
CC12CCC(CC1)C(C)(C)O2,–,-1.42% (inactive)
CC(=O)Nc1ccc(/C=N/NC(N)=S)cc1,inactive,–
CC(C)(C)NCC(O)COc1ccc(NC(=O)NC2CCCCC2)cc1 (centres undefined),–,1.11% (inactive)
O=C1OC(OC(=O)c2cccnc2Nc2cccc(C(F)(F)F)c2)c2ccccc21 (centres undefined),–,7.11% (inactive)
O=C1NS(=O)(=O)c2ccccc21,–,2.16% (inactive)

# System: CP201
# Assay: as above
# Settings: P. falciparum in erythrocytes, SYBR Green DNA, 72 h; series mostly up to 28.7 µM; activity, negative = inhibition: at the top concentration
# Summary of the method: as §1
SMILES,Potency,"activity, negative = inhibition"
NC(=O)NNc1ccccc1,inactive,–
O=C(O)[C@@H]1CSCN1,–,11.9% (inactive)
COc1ccc2c(c1)C(=O)N(CCc1ccc(S(=O)(=O)NC(=O)NC3CCCCC3)cc1)C(=O)C2(C)C,–,-1.41% [at 12.8 µM] (inactive)
CCCc1c(OCCCCc2nn[nH]n2)ccc(C(C)=O)c1O,–,-8.55% (inactive)
COc1ccc2[nH]c(S(=O)Cc3ncc(C)c(OC)c3C)nc2n1 (centres undefined),–,-5.74% (inactive)
CCn1cc(C(=O)O)c(=O)c2cnc(N3CCNCC3)nc21,–,-8.03% [at 12.8 µM] (inactive)
O=C(O)COc1nn(Cc2ccccc2)c2ccccc12,–,-1.92% (inactive)
O=C1O[C@H]([C@@H](O)CO)C(O)=C1O,–,1.73% (inactive)
O=S(=O)(O)c1cc(I)c(O)c2ncccc12,–,0.532% (inactive)
CC1=C(CC(=O)O)c2cc(F)ccc2/C1=C\c1ccc(S(C)=O)cc1 (centres undefined),–,5.44% (inactive)
CCOC(=O)c1ccc(O)cc1,–,-0.731% (inactive)
O=C(O)c1ccccn1,–,1.43% (inactive)
Cc1cc(O)cc2c1O[C@](C)(CCC[C@H](C)CCC[C@H](C)CCCC(C)C)CC2,–,3.14% (inactive)
NCC(=O)CCC(=O)O,–,-4.55% (inactive)
CC(C)(C)C(=O)NCCCC(=O)O,–,1.61% (inactive)
COc1cc2[nH]c(=O)[nH]c(=O)c2cc1OC,–,-0.0369% [at 12.8 µM] (inactive)
CCC(=O)Nc1ccc(O)cc1,–,1.22% (inactive)

SMILES,Potency,"activity, negative = inhibition"
COc1ccc(Cl)cc1C(=O)NCCc1ccc(S(=O)(=O)NC(=O)NC2CCCCC2)cc1,–,-3.87% (inactive)
O=C1NC(=O)[C@@]2(CCOc3ccc(F)cc32)N1,–,6.2% (inactive)
O=Cc1ccccc1C=O,–,2.41% (inactive)
CC(O)CN(CCN(CC(C)O)CC(C)O)CC(C)O (centres undefined),–,-2.25% (inactive)
Cc1ccc(C(C)C)cc2c(C)ccc1-2,–,-6.71% (inactive)
Nc1nc2c(ncn2CCC(CO)CO)c(=O)[nH]1,–,-1.65% (inactive)
NCCNCCNCCN,–,1.29% (inactive)
CC1(C)OC(=O)NC1=O,–,-5.55% (inactive)
CCCCN(CCCC)CCCOC(=O)c1ccc(N)cc1,–,-1.35% [at 12.8 µM] (inactive)
O=C1c2c(O)cccc2Cc2cccc(O)c21,–,-1.52% (inactive)
CCCOC(=O)c1ccccc1,–,0.953% (inactive)
CC12CCC(CC1)C(C)(C)O2,–,-10% (inactive)
CC(=O)Nc1ccc(/C=N/NC(N)=S)cc1,inactive,–
CC(C)(C)NCC(O)COc1ccc(NC(=O)NC2CCCCC2)cc1 (centres undefined),–,-0.559% (inactive)
O=C1OC(OC(=O)c2cccnc2Nc2cccc(C(F)(F)F)c2)c2ccccc21 (centres undefined),–,-1.65% (inactive)
O=C1NS(=O)(=O)c2ccccc21,–,-3.54% (inactive)
